Assay outcomes as filed in PubChem.
Ba/F3 V617F tox: reduce viability of Ba/F3 cells dependent on JAK2V617F | 220,000 compounds, 1.1% hits | inhibition, % at 5.6 µM | Ba/F3 EpoR-JAK2V617F viability, ATP luminescence;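 active means inhibition above the campaign mean plus 3 SD over all tested compounds, cut at about 24% in these data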;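 further: cytokine-independent growth of Ba/F3 cells driven by EpoR plus mutant JAK2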
IEC-6 cytotox: IEC-6 cytotoxicity, counter-screen for KLF5 inhibitors. luminescence viability. inhibition, % at 5 µM. 290,000 compounds, 0.78% hits. AID 1825
BaF3 tox: counter-screen for JAK2V617F inhibitors: parental Ba/F3 viability inhibitors; inhibition, % at 5.6 µM; CellTiter-Glo ATP luminescence; 220,000 compounds, 1.1% hits;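 active means inhibition above a per-campaign cutoff, the mean inhibition of all tested compounds plus 3 SD, cut at about 27% in these data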
APP 5UTR inh: APP translation inhibition; SH-SY5Y APP 5'UTR-luciferase reporter, luminescence; inhibition, % at 2 µM; 190,000 compounds, 0.82% hits; AID 1285;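 active means inhibition above a set limit, derived from the sample mean plus 3 SD, cut at about 45% in these data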
KLF5 inhibitor: inhibitors of KLF5 expression. 290,000 compounds, 0.23% hits. AID 1700. inhibition, % at 5 µM. DLD-1 KLF5 promoter-luciferase reporter, luminescence;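 active means inhibition above a per-plate limit of that plate's mean compound inhibition plus 3 SD, cut at about 60% in these data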;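 further: higher means less KLF5 promoter-driven luciferase light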
aSyn 5UTR inh: MLPCN primary screen, SNCA 5' untranslated region; inhibition, % (tested at 7.5 µM); 300,000 compounds, 0.82% hits; alpha-synuclein 5'UTR reporter, inhibitor activity; in the data active means inhibition above about 60%;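 further: H4 neuroglioblastoma cells stably carrying SNCA 5'UTR luciferase fusion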
IEC-6 cytotox cf: confirmation of cytotoxic compounds in rat IEC-6 intestinal epithelial cells | shares compounds with IEC-6 cytotox | inhibition, % at 5 µM | IEC-6 rat intestinal epithelial viability, luminescence | 1,900 compounds, 63% hits
Hits are given with their value; 0 = inactive; - = no result given. Sampled rows, rich in hits. Any-hit rate of the full collection: about 2.2%. Unless noted, no stated cut-off is given here; in the data, active means inhibition above about 22%; inactive means the rest.

SMILES	Ba/F3 V617F tox	IEC-6 cytotox	BaF3 tox	APP 5UTR inh	KLF5 inhibitor	aSyn 5UTR inh	IEC-6 cytotox cf
O=[N+]([O-])c1ccc(S(=O)(=O)c2ccccc2)nc1	-	101	-	-	0	0	85
CCOc1ccc(C(=O)N/N=C/c2c(C)[nH]c(=O)[nH]c2=O)cc1	0	0	0	-	0	0	-
O=C(Nc1ccc(N2CCN(C(=O)c3ccccc3)CC2)cc1)c1ccc([N+](=O)[O-])o1	99.0	85.0	76.8	94.3	0	0	34.9
Cc1ccc(NC(=O)C2CCN(S(=O)(=O)c3ccc4c(c3)NC(=O)C(C)S4)CC2)cc1Cl (centres undefined)	-	22	-	-	0	0	0
COc1ccccc1-c1cc(C(=O)NC2CCN(C)CC2)c2ccc(Cl)c(C)c2n1	-	30	-	-	0	101	0
Cc1ccc(/C=N/NC(=O)c2ccc3ccccc3c2)s1	-	82	-	-	0	0	50
Cc1ccc(C)c(Cn2c(C(=O)OC(C)C)cc3c2ccn3C)c1	0	29	0	0	0	0	0
CCN(CC)C(=O)Cn1cc(C(=O)C(=O)N2CCN(Cc3ccc4c(c3)OCO4)CC2)c2ccccc21	-	0	-	-	0	0	-
O=C(c1ccco1)c1coc2c1cc(O)c1ccccc12	0	25	0	0	0	0	0
CC(C)[C@H](NC(=O)c1ccccc1Cl)C(=O)Nc1nc(-c2ccccn2)cs1	0	40.3	0	0	0	63.6	39.9
Cc1ccc(Nc2n[nH]c(C)c2[N+](=O)[O-])cc1	0	0	0	0	0	0	-
O=C(CN(CCc1ccccc1)C(=O)c1csnn1)NC1CCCC1	0	0	0	0	0	0	-
Cc1ccc(C(=O)CSC2=C(C#N)C(c3ccco3)C3=C(CCCC3=O)N2)cc1 (centres undefined)	0	45.1	0	46.5	0	0	52.0
Cc1ccc(Nc2nc(N3CCOCC3)nc(N3CCOCC3)n2)cc1C	-	84	-	-	0	0	88
COc1ccccc1C(=O)Nc1nc2ccccc2s1	-	29	-	-	0	109	28
CCC(C)[C@@H]1NC(=O)N(CCCN2CCCC2=O)C1=O (some centres undefined)	-	0	-	-	0	0	-
Nc1nc(NC(=O)CCC(=O)O)nn1-c1ccccc1	0	0	0	-	0	0	-
Cc1nc(N2CCOCC2)nc(Oc2ccccc2)c1[N+](=O)[O-]	0	0	0	-	0	0	-
CCOC(=O)Cn1c2c(c(=N)c3ccccc31)CCC2	0	0	0	0	0	0	-
C/C(=N/NC(=O)c1ccccc1)c1ccc(NC(=O)C(F)(F)F)cc1	0	0	0	0	0	0	-
CC(=O)c1ccc(NC(=O)c2ccc([N+](=O)[O-])o2)cc1	-	32.2	-	-	0	0	0
COc1ccc(C(=O)Nc2cccc3c2CCCC3)cc1	-	23.9	-	-	0	0	0
COc1ccc(C(=O)Nc2ccc(NC(=O)Cc3ccccc3)cn2)cc1	-	0	-	-	0	0	-
Cc1cccnc1Nc1nc(-c2ccccn2)cs1	89	84	77	93	0	0	88
CC(Sc1nc2c(cc1C#N)CCCCC2)C(=O)O (centres undefined)	0	0	0	0	0	0	-
SMILES	Ba/F3 V617F tox	IEC-6 cytotox	BaF3 tox	APP 5UTR inh	KLF5 inhibitor	aSyn 5UTR inh	IEC-6 cytotox cf
CC1(C)Cc2cccc(OCC(=O)Nc3ccccc3F)c2O1	-	-	-	-	-	0	-
O=C(NC1CCCCC1)c1sc(=S)n2c1[nH]c(=O)c1ccccc12	0	0	0	0	0	0	-
CCOC(=O)c1ccc(NC(=O)CCS(=O)(=O)Cc2ccccc2)cc1	-	0	-	-	0	0	-
CCCc1cc(NCc2ccccn2)n2nc(C)c(-c3ccccc3)c2n1	0	46.9	0	-	0	0	0
CCCCn1c(CN2CCN(c3cccc(Cl)c3)CC2)nc2c1c(=O)[nH]c(=O)n2C	48	44	38	85	0	0	41
COc1cc(NC(=O)C2CCCCC2)c(OC)cc1NC(=O)c1ccccc1	-	0	-	-	0	0	-
COc1ccc2[nH]c3c(N4CCc5ccccc5C4)ncnc3c2c1	76	77	78	-	0	0	66
CCN(CC)CCNC(=O)Cn1cnc2sc(C)c(S(=O)(=O)N3CC(C)CC(C)C3)c2c1=O (centres undefined)	-	0	-	-	0	0	-
Cc1cccc(NC(=O)C2CCCN(S(=O)(=O)c3ccc4[nH]c(=O)ccc4c3)C2)n1 (centres undefined)	-	0	-	-	0	0	-
COc1ccccc1C(=O)Nc1ccc2c(c1)nc(CCNC(=O)c1ccco1)n2C	-	69	-	-	0	0	53
Cc1ccc(OCC(O)CN2CC3(C)CC2CC(C)(C)C3)cc1 (centres undefined)	0	0	0	0	0	0	-
COc1cc(/C=C/c2ccc(O)cc2)cc(OC)c1	0	0	0	-	0	0	-
Cc1ccc(Nc2nc(=O)c3cccnc3s2)c(Br)c1	50.8	65.4	48.2	-	0	0	41.8
COc1ccc(N2CCN(C(=O)c3ccc(CS(=O)Cc4ccc(C)cc4)o3)CC2)cc1 (centres undefined)	-	0	-	-	0	0	-
C=CCN(CC=C)S(=O)(=O)c1ccc2nc(NC(=O)C(C)C)sc2c1	64	54	76	0	0	-	47
COc1ccc(CCNC(=O)c2cc3c(=O)n4cccc(C)c4nc3n(Cc3ccco3)c2=N)cc1OC	-	35.7	-	-	0	0	0
Nc1nc(Cl)nc(N(c2ccccc2)c2ccccc2)n1	0	0	0	0	0	0	-
O=C(Nc1nc(-c2ccccn2)cs1)c1ccc2c(c1)OCCO2	0	28	0	0	0	0	0
CCN(C(=O)COC(=O)c1cc(-c2ccccc2)nc2c1c(C)nn2-c1ccccc1)C1CCS(=O)(=O)C1 (centres undefined)	0	0	0	0	0	0	-
COc1ccc(-c2ccc(=O)n(CC(=O)NCC3COCCO3)n2)cc1 (centres undefined)	-	-	-	-	-	0	-
CCCCCCCCCCCCCCCCn1cc[n+](C)c1	98	35	69	0	0	141	32
CCN(CC)C(=S)SCc1csc(CC(=O)Nc2ccccc2C)n1	-	0	-	-	0	0	-
CC(=C/c1ccco1)/C=N/NC(=O)c1nnn(-c2nonc2N)c1CN(C)C	0	0	0	0	0	0	-
Cc1c(OCC(=O)N[C@H](C(=O)O)c2ccccc2)ccc2c3c(c(=O)oc12)CCCC3	-	0	-	-	0	0	-
Cc1ccc2ncnc(Nc3cccc([N+](=O)[O-])c3)c2c1	-	31	-	-	0	0	63
SMILES	Ba/F3 V617F tox	IEC-6 cytotox	BaF3 tox	APP 5UTR inh	KLF5 inhibitor	aSyn 5UTR inh	IEC-6 cytotox cf
Cc1[nH]n(-c2ccccc2)c(=O)c1/C=N/NC(=O)c1cccc(F)c1	-	22	-	-	0	0	0
CCOC(=O)CC(=O)NC1(Cc2ccc(O)cc2)CCCCC1	0	0	0	0	0	0	-
CCn1c(Cl)c(C=O)s/c1=N\S(=O)(=O)c1ccccc1	99.0	95.6	102.8	-	0	0	90.7
C=CCOc1c(Cl)cc(CNc2ccc(C)c(Cl)c2)cc1OC	77.0	50.2	77.1	91.1	0	84.6	50.5
O=c1oc(-c2ccccc2)cc(Cl)c1Cl	-	31	-	-	0	0	0
Cc1cc(C)n(-c2nc3ccccc3c(=O)n2OCC#N)n1	-	86	-	-	0	0	52
Cc1cc(SCC(=O)OCC(=O)NCC2CCCO2)c(C)cc1Br (centres undefined)	0	0	0	0	0	0	-
Oc1c(C(Nc2ccccn2)c2ccccn2)ccc2cccnc12 (centres undefined)	0	0	0	0	0	0	-
CCN(CC(=O)NC1CC1)S(=O)(=O)c1ccc(OC)cc1	-	0	-	-	0	0	-
